Pf Dd2 inh: blocks growth of Plasmodium falciparum Dd2 parasites; activity change, % at 10 µM; hit rate 2.3% among 94,000; P. falciparum Dd2 growth, SYBR Green, 72 h; hits give low values; in the data active = activity change below about -80%; inconclusive = no clear call, values can overlap the other calls
C diff growth: inhibitors of Clostridium difficile growth; Clostridium difficile clinical isolate growth, OD600, 24 h; hits give low values; growth activity, negative = inhibition, % at 16 µg/mL (by protocol); hit rate 0.25% among 86,000;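 active = mean growth activity at or below -80% and every replicate also at or below -80%; inconclusive = mean at or below -80% but some replicate above -80%; inactive = mean growth activity above -80%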
T cruzi growth-1: T. cruzi proliferation inhibition | inhibition, % at 8.34 µM | hit rate 5.9% among 77,000 | AID 624255 | T. cruzi beta-gal in NIH3T3, GalScreen luminescence, 90 h;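 active = mean inhibition above about 93%, with at least 55% of replicates each passing it, limit read from the data, passing the limit was not always enough; inconclusive = only one of those two conditions holds; inactive = neither condition holds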
T cruzi growth-2: Trypanosoma cruzi proliferation inhibition. shares compounds with T cruzi growth-1. T. cruzi beta-gal in NIH3T3, GalScreen luminescence, 90 h. inhibition, % at 8.35 µM. hit rate 72% among 5,600;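 active = mean replicate inhibition above about 95% and at least 55% of replicates individually reaching it, limit read from the data; inconclusive = only one of the two criteria is met; inactive = neither criterion is met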
T cruzi growth-3: inhibitors of T. cruzi proliferation; shares compounds with T cruzi growth-1; T. cruzi beta-gal in NIH3T3, GalScreen luminescence, 90 h; inhibition, % at 2.09 µM; hit rate 21% among 5,600;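 active = mean inhibition above about 95%, with at least 55% of replicates also reaching it, limit read from the data; inconclusive = meets just one of the two conditions; inactive = meets neither condition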
3T3 cytotox: NIH/3T3 (mouse) viability loss; shares compounds with T cruzi growth-1; NIH/3T3 viability, CellTiter-Glo ATP luminescence, 90 h; cytotoxicity (signal decrease), % at 8.35 µM; hit rate 14% among 5,600; AID 651742;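 active = mean signal decrease across replicates above about 35% based on untreated-well scatter, with enough replicates individually passing, limit read from the data; inconclusive = no rule stated though some were filed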
NIH3T3 tox 2: cytotoxicity in mouse NIH/3T3 fibroblasts; shares compounds with T cruzi growth-1; NIH/3T3 viability, CellTiter-Glo ATP luminescence, 90 h; inhibition, % at 24.9 µM; hit rate 56% among 5,600; AID 651744;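 active = mean loss of cell viability signal at or above a set limit, and enough replicates individually reaching it; inconclusive = meets only the mean limit or only the replicate share; inactive = meets neither condition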
Numbers stand for hits; – = inactive; ? = inconclusive; · = not tested or not shown. Rows were chosen to be rich in hits. Some 6.7% of all compounds tested hit in one or more screens of this group.

SMILES | Pf Dd2 inh | C diff growth | T cruzi growth-1 | T cruzi growth-2 | T cruzi growth-3 | 3T3 cytotox | NIH3T3 tox 2
C[C@@H]1CCCCO[C@@H](CN(C)Cc2ccc(Cl)c(Cl)c2)[C@@H](C)CN([C@H](C)CO)C(=O)c2cc(NS(=O)(=O)c3cn(C)cn3)ccc2O1 | – | – | – | · | · | · | ·
O=C(Nc1ccc(C(F)(F)F)cc1)N1[C@@H]2CNC[C@H]1C2c1ccc(-c2cccnc2)cc1 (stereo not given in full) | – | – | · | · | · | · | ·
N#C[C@@H]1[C@@H](c2ccc(C3=CCCCC3)cc2)[C@@H](CO)N1C(=O)c1ccccn1 | – | – | 101.6 | – | – | – | –
C[C@H]1CN([C@@H](C)CO)C(=O)Cc2cc(NC(=O)CCCCCC(=O)Nc3ccccc3N)ccc2O[C@H]1CN(C)S(=O)(=O)c1ccccc1 | – | – | – | · | · | · | ·
Cc1ccc(S(=O)(=O)N(C)C[C@@H]2Oc3ncc(C#CCC(C)C)cc3C(=O)N([C@H](C)CO)C[C@@H]2C)cc1 | – | – | 105.4 | 105.3 | – | – | 64.2
N#C[C@H]1[C@H](c2ccc(-c3cncnc3)cc2)[C@@H](CO)N1C(=O)C1CCC1 | – | – | – | · | · | · | ·
CN1C(=O)c2cc(NC(=O)c3cnccn3)ccc2OC[C@@H]2O[C@H](CC(=O)N[C@@H]3CCN(Cc4ccccc4)C3)CC[C@H]21 | – | – | – | · | · | · | ·
Cn1cnc(S(=O)(=O)N[C@H]2CC[C@@H](CC(=O)Nc3ccc(-c4ccccc4)cc3)O[C@@H]2CO)c1 | – | – | – | · | · | · | ·
C[C@@H]1CCCCO[C@H](CN(C)S(=O)(=O)c2ccccc2)[C@H](C)CN([C@@H](C)CO)C(=O)c2cc(NS(=O)(=O)c3ccc(F)cc3)ccc2O1 | – | – | – | · | · | · | ·
C[C@H](CO)N1C[C@H](C)[C@@H](CN(C)C(=O)Cc2ccccn2)Oc2ncc(C#CC3CC3)cc2C1=O | – | · | 103.9 | – | – | – | 35.6
C[C@@H]1CN([C@H](C)CO)C(=O)Cc2cc(NC(=O)C3CCCCC3)ccc2O[C@@H]1CN(C)Cc1ccc(-c2ccccc2)cc1 | – | – | – | · | · | · | ·
C[C@H](CO)N1C[C@H](C)[C@@H](CN(C)CC2CCCCC2)Oc2ccc(NC(=O)CCCN(C)C)cc2CC1=O | – | – | – | · | · | · | ·
COC(=O)C[C@@H]1C=C[C@@H](NS(=O)(=O)c2ccccc2F)[C@@H](CO)O1 | – | · | – | · | · | · | ·
C[C@H]1CCCCO[C@H](CN(C)Cc2ccc(C(=O)O)cc2)[C@@H](C)CN([C@@H](C)CO)C(=O)c2cc(NC(=O)Nc3cccc4ccccc34)ccc2O1 | – | – | – | · | · | · | ·
COc1ccc(CN(C)C[C@@H]2OCCCC[C@H](C)Oc3ccc(NS(=O)(=O)c4ccc(Cl)cc4)cc3C(=O)N([C@H](C)CO)C[C@H]2C)cc1 | – | – | ? | 97 | 110 | – | 103
C[C@H](CO)N1C[C@H](C)[C@@H](CN(C)CC2CCOCC2)Oc2cc(C#Cc3ccccc3F)ccc2S1(=O)=O | – | – | 122 | 99 | 103 | – | 43
Cc1noc(C)c1S(=O)(=O)N(C)C[C@@H]1Oc2ccc(NS(=O)(=O)c3ccccc3)cc2CC(=O)N([C@H](C)CO)C[C@H]1C | – | – | – | · | · | · | ·
C[C@H](CO)N1C[C@H](C)[C@H](CN(C)C(=O)NC2CCCCC2)Oc2ccc(NC(=O)C3CC3)cc2CC1=O | – | – | – | · | · | · | ·
CCC(=O)Nc1ccc2c(c1)C(=O)N(C)C[C@H](OC)[C@@H](C)CN(C(=O)CC1CC1)[C@@H](C)CO2 | – | · | – | · | · | · | ·
COc1ccc(CN2CC3(CN(C(=O)Cc4ccncc4)C3)c3c([nH]c4cc(OC)ccc34)[C@@H]2CO)cc1 | – | – | · | · | · | · | ·
COc1ccc(CN(C)C[C@H]2OCCCC[C@@H](C)Oc3ccc(NS(=O)(=O)c4ccc(Cl)cc4)cc3C(=O)N([C@@H](C)CO)C[C@H]2C)cc1 | – | – | ? | – | – | 38 | 106
C[C@H]1CN([C@@H](C)CO)C(=O)c2cccc(NS(=O)(=O)c3ccc(Cl)cc3)c2O[C@H]1CN(C)CC1CCCCC1 | – | – | – | · | · | · | ·
COc1cccc(S(=O)(=O)N(C)C[C@H]2Oc3ncc(C#CCN(C)C)cc3C(=O)N([C@H](C)CO)C[C@H]2C)c1 | – | – | – | · | · | · | ·
CO[C@H]1CN(C)C(=O)c2ccc(NS(C)(=O)=O)cc2OC[C@H](C)N(Cc2cccnc2)C[C@@H]1C | – | – | – | · | · | · | ·
C[C@H](CO)N1C[C@H](C)[C@H](CN(C)CC2CC2)OCCCC[C@H](C)Oc2ccc(NC(=O)C3CCCCC3)cc2C1=O | – | – | · | · | · | · | ·
SMILES | Pf Dd2 inh | C diff growth | T cruzi growth-1 | T cruzi growth-2 | T cruzi growth-3 | 3T3 cytotox | NIH3T3 tox 2
COc1cccc(S(=O)(=O)N2C[C@@H](O)COC[C@H]3O[C@@H](CC(=O)Nc4ccccc4)CC[C@@H]32)c1 | – | – | – | · | · | · | ·
COc1ccc(NC(=O)Nc2ccc3c(c2)CC(=O)N([C@@H](C)CO)C[C@@H](C)[C@H](CN(C)CC2CC2)O3)cc1 | – | – | – | · | · | · | ·
CCCc1cn(CC[C@H]2CC[C@@H](NC(=O)C3CCCC3)[C@H](CO)O2)nn1 | – | – | · | · | · | · | ·
CC=Cc1ccc2n(c1=O)C[C@@H]1[C@@H](CO)[C@H](C(=O)NCCC)[C@H]2N1C(=O)c1ccccc1F (mixture of isomers) | – | – | 100.1 | – | – | – | –
C[C@@H]1CCCCO[C@@H](CN(C)C(=O)Nc2ccccc2)[C@@H](C)CN([C@H](C)CO)C(=O)c2cc(NS(=O)(=O)c3ccc(F)cc3)ccc2O1 | – | – | – | · | · | · | ·
CC(C)NC(=O)N1CC[C@@H]2[C@@H](CO)N(C)c3ccc(-c4ccc(F)cc4)cc3[C@@H]21 | – | – | 100 | 105 | 101 | – | 49
C[C@@H]1CCCCO[C@@H](CN(C)S(=O)(=O)c2cccs2)[C@@H](C)CN([C@@H](C)CO)C(=O)c2cc(NS(=O)(=O)c3ccccc3)ccc2O1 | – | – | – | · | · | · | ·
CCC(=O)N1C[C@H](C)[C@H](OC)CN(C)C(=O)c2ccc(NC(=O)C3CCOCC3)cc2OC[C@H]1C | – | – | – | · | · | · | ·
CC(C)CC#Cc1ccc2c(c1)O[C@H](CN(C)Cc1ccccc1F)[C@@H](C)CN([C@H](C)CO)S2(=O)=O | – | · | – | · | · | · | ·
Cc1ccc(S(=O)(=O)N(C)C[C@@H]2OCCCC[C@H](C)Oc3ccc(NC(=O)Nc4ccc5c(c4)OCO5)cc3C(=O)N([C@H](C)CO)C[C@@H]2C)cc1 | – | · | 119 | 111 | 105 | – | –

Screening results (PubChem)
